According to PubChem BioAssay AID743446 (Broad Institute, 2014):
Potency and affinity values are given separately. Active and inactive are the calls of the source. How the calls were made is not given here.

assay: viability loss in HEK293 cells – cell-based, plate reader, cherry-picked samples, cytotoxicity control, dose response (AID 743446); settings: stronger effect = lower value; at 26 µM unless noted

**Q.** For `O=C(O)c1cccc(-c2noc(-c3cccc(Cl)c3)n2)c1`, which max activity is on record?
**A.** The max activity was 9.55% (inactive).

**Q.** With `COc1ccc(-n2ncc3c(N(C)C4CCCCC4)ncnc32)cc1` as the compound, how does the max activity read?
**A.** Its max activity is 31.2% [at 0.05 µM] (inactive).

**Q.** For `CC(=O)Nc1cccc(-c2ccnc3c2CC(C(=O)NCc2cccnc2)O3)c1` (stereo not drawn), which max activity is on record?
**A.** The max activity was 0% [setting not given] (inactive).

**Q.** With `Cc1ccc(-n2cc(CN(C)Cc3nccn3C)c(-c3cccc(C)c3)n2)cc1` as the compound, how does the max activity read?
**A.** The max activity was 22.6% [at 1.6 µM] (inactive).

**Q.** For `COc1cccc(C(=O)Nc2ccc3c(c2)OC[C@@H](C)N(CC2CC2)C[C@H](C)[C@H](OC)CN(C)C3=O)c1`, which max activity is on record?
**A.** The max activity was 13% [at 0.05 µM] (inactive).

**Q.** Which max activity does the source give for `CCCNC(=O)Nc1ccc2c(c1)C(=O)N(C)C[C@H](OC)[C@H](C)CN(Cc1ccc(-c3ccccn3)cc1)[C@@H](C)CO2` here?
**A.** Its max activity is 32.1% [at 0.75 µM] (inactive).

**Q.** With `C[C@H]1CCCCO[C@@H](CN(C)C(=O)Nc2ccc(F)cc2)[C@@H](C)CN([C@@H](C)CO)C(=O)c2cc(NC(=O)C3CCCCC3)ccc2O1` as the compound, how does the max activity read?
**A.** The max activity was -14.5% [at 6 µM] (inactive).

**Q.** Which max activity does the source give for `CN1c2ccc(-c3ccc(F)cc3)cc2[C@H]2[C@H](CCN2C(=O)Nc2ccc(F)cc2)[C@H]1CO` here?
**A.** Its max activity is 39.2% [at 1.6 µM] (inactive).

**Q.** Which max activity does the source give for `CN(C)c1ccc(NC(=O)c2cnsn2)cc1` here?
**A.** The max activity was -9.61% [at 12 µM] (inactive).

**Q.** With `Cc1ccc(NC(=O)c2cnn(-c3ccccc3)c2C)cc1C` as the compound, how does the max activity read?
**A.** Its max activity is 11.5% [at 0.05 µM] (inactive).

**Q.** With `Cc1ccccc1S(=O)(=O)N1[C@H](C#N)[C@H](c2ccc(C#CC3CCCCC3)cc2)[C@H]1CO` as the compound, how does the max activity read?
**A.** The max activity was 29.2% [at 3 µM] (inactive).

**Q.** With `COc1cc(C(=O)Nc2nc(-c3cccs3)cs2)cc(OC)c1OC` as the compound, how does the max activity read?
**A.** The max activity was 53.9% [at 6 µM] (inactive).

**Q.** Which max activity does the source give for `CCCn1c(C)cc(C(=O)CN2C(=O)c3ccccc3S2(=O)=O)c1C` here?
**A.** Its max activity is -16% [at 3 µM] (inactive).

**Q.** With `COc1ccc2oc(C(=O)NCCc3ccccc3)c(C)c2c1` as the compound, how does the max activity read?
**A.** Its max activity is -55.4% (inactive).

**Q.** Which max activity does the source give for `Cc1ccc(-c2cc(C(=O)N3CCOCC3)no2)cc1` here?
**A.** Its max activity is -12% [at 6 µM] (inactive).

**Q.** Which max activity does the source give for `O=C(O)c1ccc(N/N=C/c2ccc3ncccc3c2)cc1` here?
**A.** Its max activity is 14.9% [at 12 µM] (inactive).

**Q.** For `Cc1cc(C(=O)Nc2ccc(N3CCCCC3)cc2)no1`, which max activity is on record?
**A.** The max activity was 16% [at 0.195 µM] (inactive).

**Q.** For `C[C@H](CO)N1C[C@H](C)[C@H](CN(C)S(=O)(=O)c2ccc(C(F)(F)F)cc2)OCc2ccccc2-c2c(n(C)c3ccccc23)C1=O`, which max activity is on record?
**A.** Its max activity is -10.7% [at 1.6 µM] (inactive).

**Q.** With `O=C(O)c1ccc(-c2noc(-c3ccccc3Cl)n2)cc1` as the compound, how does the max activity read?
**A.** Its max activity is -20.2% [at 6 µM] (inactive).

**Q.** With `CN1CCN(c2ccc(NC(=O)N3CCc4ccccc43)cc2)CC1` as the compound, how does the max activity read?
**A.** The max activity was 17.5% [at 1.6 µM] (inactive).

**Q.** With `CCn1c2ccccc2c2cc(CNCc3ccc(OC)cc3OC)ccc21` as the compound, how does the max activity read?
**A.** The max activity was -98.9% (inactive).

**Q.** Which max activity does the source give for `CC(C)CCn1cnc2c(oc3nc4c(cc32)CCCC4)c1=O` here?
**A.** Its max activity is -17.8% (inactive).

**Q.** For `CO[C@H]1CN(C)C(=O)c2ccc(NC(=O)c3ccc(-c4ccccc4)cc3)cc2OC[C@@H](C)NC[C@@H]1C`, which max activity is on record?
**A.** The max activity was 20.6% [at 0.8 µM] (inactive).

**Q.** Which max activity does the source give for `COCCOc1cc(NCc2ccccc2)c2ncn(C(C)C)c2c1` here?
**A.** Its max activity is -9.83% [at 0.1 µM] (inactive).

**Q.** With `C[C@H](CO)N1C[C@H](C)[C@H](CN(C)C(=O)Nc2ccc(C(F)(F)F)cc2)OCCCC[C@H](C)Oc2ccc(NC(=O)NC3CCCCC3)cc2C1=O` as the compound, how does the max activity read?
**A.** Its max activity is 66% (inactive).

**Q.** With `COc1cccc(-c2ccc(C3[C@@H]4CN(C(=O)C5CC5)C[C@H]3N4)cc2)c1` (stereo partly drawn) as the compound, how does the max activity read?
**A.** The max activity was 15.1% [at 3 µM] (inactive).

**Q.** For `Cc1c(NC(=O)c2ccc(-c3ccccc3)cc2)cccc1C(=O)O`, which max activity is on record?
**A.** The max activity was 41.3% (inactive).

**Q.** For `CSc1nnc(NC(=O)c2ccc3c(c2)OCO3)s1`, which max activity is on record?
**A.** The max activity was -9.38% [at 12 µM] (inactive).

**Q.** With `OC[C@H]1[C@@H](c2ccc(-c3ccc(F)cc3)cc2)[C@@H]2CN(Cc3ccccn3)CCCCN12` as the compound, how does the max activity read?
**A.** The max activity was -12.3% (inactive).

**Q.** With `Cc1nc2c(OCCC3CCCCC3)cccn2c1N(C)C(=O)CCC1CCCC1` as the compound, how does the max activity read?
**A.** Its max activity is -22.5% [at 6 µM] (inactive).

**Q.** With `COc1ccc(S(=O)(=O)N2CCN(C(=O)c3ccc(C)o3)CC2)cc1` as the compound, how does the max activity read?
**A.** The max activity was 29.4% [at 0.195 µM] (inactive).

**Q.** For `COc1ccccc1CNS(=O)(=O)c1ccc(N2CCCC2)cc1Br`, which max activity is on record?
**A.** Its max activity is -9.37% (inactive).

**Q.** Which max activity does the source give for `Cn1cccc1C(=O)OCC(=O)Nc1ccc2c(c1)OCCO2` here?
**A.** The max activity was -17.1% (inactive).

**Q.** Which max activity does the source give for `O=C(NCc1ccc(F)cc1)c1cc(C2CCCCN2S(=O)(=O)c2cccs2)on1` (stereo not drawn) here?
**A.** Its max activity is 15.1% [at 0.38 µM] (inactive).

**Q.** With `COc1ccccc1C=NNC(=O)c1ccncc1` as the compound, how does the max activity read?
**A.** Its max activity is 20.7% (inactive).

**Q.** For `c1nc(CCO[C@H]2CCCCO2)cc2cc3c(cc12)OCO3`, which max activity is on record?
**A.** Its max activity is 9.43% (inactive).

**Q.** With `Cc1ccc(S(=O)(=O)N2CCCCC2)cc1NC(=O)c1ccc2c(=O)n3c(nc2c1)CCCCC3` as the compound, how does the max activity read?
**A.** The max activity was 45.8% [at 6 µM] (inactive).

**Q.** For `CCCC(=O)N1CCCC(c2cc(C(=O)Nc3ccccc3)no2)C1` (stereo not drawn), which max activity is on record?
**A.** Its max activity is -23.2% [at 0.05 µM] (inactive).
